In ChEMBL document CHEMBL4513149, “CO-ADD screening of MMV (CH) - MMV compounds” (2021):
Results with a measured potency or affinity are listed apart.

system: Cryptococcus neoformans; conditions: Concentration 20 uM; ASSAY_TEST Inhibition of Fungal Growth; detection method Resazurin; Absorption (OD600-OD570); plate type 384well; NBS; CORNING #3640

Q: Which Inhibition does the source give for `Clc1ccc(CCNc2cc(-c3ccccc3)nc3ncnn23)cc1` here?
A: -16.06%

Q: Which Inhibition does the source give for `Cc1nn(C(=O)Nc2cccc(C(F)(F)F)c2)c(C)c1Sc1ncccn1` here?
A: -2.75%

Q: How did the Inhibition turn out when `CC(C)n1nc(-c2cc3c(Cl)cccc3[nH]2)c2c(N)ncnc21` was run?
A: -4.09%

Q: `O=C(NCCc1c[nH]c2ccccc12)c1cc2ccccc2oc1=O` was tested. Which Inhibition did it give?
A: -9.92%

Q: `O=C(c1cc2ccccc2o1)N1CCN(Cc2ccc3c(c2)OCO3)CC1` was tested. Which Inhibition did it give?
A: -15.32%

Q: `C[C@H](c1ccc2c(c1)CCCC2)N(C)c1ncc2c(N)nc(N)nc2n1` was tested. Which Inhibition did it give?
A: -9.74%

Q: `COc1ccc(-c2nnc3ccc(-c4cccc(C(C)C)c4)cn23)cc1OC` was tested. Which Inhibition did it give?
A: -9.03%

Q: With `NC(=O)c1cc(-c2ccsc2)ccc1OCCOc1ccccc1` as the compound, how does the Inhibition read?
A: -0.49%

Q: With `N#Cc1nc(-c2ccccc2)oc1S(=O)(=O)c1ccc(Cl)cc1` as the compound, how does the Inhibition read?
A: -7.91%

Q: With `CC1CCCCN1C(=O)NCCc1coc(-c2ccc(F)cc2)n1` (stereo unspecified) as the compound, how does the Inhibition read?
A: -14.62%

Q: For `COc1cccn2c(C(=O)N3CCCCC3)c(C(F)(F)F)nc12`, which Inhibition is on record?
A: -6.15%

Q: `FC(F)(F)c1cc(NCCc2ccccc2)nc(-c2ccccn2)n1` was tested. Which Inhibition did it give?
A: -6.05%

Q: How did the Inhibition turn out when `CCOc1ccccc1C(=O)Nc1cccc(-c2nc3ncccn3c2C)c1` was run?
A: -7.75%

Q: Which Inhibition does the source give for `CCOc1ccc2cc(-c3nn(CC4CCN(C)CC4)c4ncnc(N)c34)ccc2c1.Cl` here?
A: -9.79%

Q: With `O=C(NCc1cc(Cl)cc(Cl)c1)c1c(C(F)(F)F)nc2ccccn12` as the compound, how does the Inhibition read?
A: -5.43%

Q: How did the Inhibition turn out when `O=S(=O)(c1ccc(Cl)cc1)N1CCN(C(=S)NCc2ccco2)CC1` was run?
A: -0.21%

Q: With `CC(C)C(Oc1cccc2ccccc12)C(=O)O` (stereo unspecified) as the compound, how does the Inhibition read?
A: 4.84%

Q: `O=C(NC1CC1)c1ccc(N2CCOc3ccc(Cl)cc32)s1` was tested. Which Inhibition did it give?
A: 31.76%

Q: With `COc1ccc(CN2CCOc3ccc(C(C)(O)CN(C)C)cc3C2)cc1C` (stereo unspecified) as the compound, how does the Inhibition read?
A: -11.35%

Q: With `CCC(NC(=O)c1ccccc1NC(=O)c1ccc(C)cc1)C(=O)OC` (stereo unspecified) as the compound, how does the Inhibition read?
A: -3.77%

Q: With `Cc1cc(Cl)c(S(=O)(=O)N2CCCC2)cc1OCC(=O)NC1CCCCC1` as the compound, how does the Inhibition read?
A: -9.39%

Q: For `COc1ccc(Cl)cc1NC(=O)CN(C)C(=O)c1cnn(-c2ccccc2)n1`, which Inhibition is on record?
A: -5.87%

Q: Which Inhibition does the source give for `CCCCc1ccc(C(=O)Nc2nccc3ccccc23)nc1` here?
A: -8.5%

Q: `Cc1cc(Nc2ccc(C(F)(F)F)cc2)n2ccnc2n1` was tested. Which Inhibition did it give?
A: 2.17%

Q: Which Inhibition does the source give for `CCCCc1ccc(NC(=O)Nc2ccc(O[C@H]3CCCC[C@@H]3N(C)c3ccccc3)c(F)c2)cc1` here?
A: -1.2%

Q: With `CN1CCC(c2cc(-c3ccncc3)c(-c3ccc(F)cc3)[nH]2)CC1` as the compound, how does the Inhibition read?
A: 8.69%

Q: For `c1ccc2c(c1)CN(CC1CC1)CC1(CCN(Cc3c[nH]c4cnccc34)CC1)O2`, which Inhibition is on record?
A: -4.09%

Q: For `CC(Oc1ccccc1)C(=O)Nc1nc(-c2ccccn2)cs1` (stereo unspecified), which Inhibition is on record?
A: -5.96%

Q: For `Cc1noc(C)c1C(=O)N1CCCC(c2[nH]c3c(C)cccc3c2-c2ccncc2)C1` (stereo unspecified), which Inhibition is on record?
A: -7.96%

Q: For `COc1ccc(S(=O)(=O)Nc2ccc(CN3CCN(C(=O)c4cccc(C#N)c4)CC3)cc2)cc1`, which Inhibition is on record?
A: -8.14%

Q: `Nc1nccc2ccc(Oc3ccncc3)cc12` was tested. Which Inhibition did it give?
A: -6.05%

Q: Which Inhibition does the source give for `CC1=Nc2ccc(Cl)cc2C(O)(c2ccc(C)cc2)N1CCN1CCCCC1` (stereo unspecified) here?
A: -4.53%

Q: Which Inhibition does the source give for `NCC(=O)N1CCn2c(nc(-c3ccccc3)c2Nc2ccc3c(c2)OCO3)C1` here?
A: 7.53%

Q: `CCC(=O)Nc1ccccc1C(=O)Nc1ccccn1` was tested. Which Inhibition did it give?
A: -4.64%

Q: Which Inhibition does the source give for `O=C(NC1CCN(c2ccnc3ccccc23)C1)c1cccc(C(F)(F)F)c1` (stereo unspecified) here?
A: -3.95%

Q: For `CCc1nc2ccccc2n1CC(O)COc1cc(C)ccc1Cl` (stereo unspecified), which Inhibition is on record?
A: -20.36%
